Results reported in ChEMBL document CHEMBL3988442, “University of Dundee, Small-Polar-MMV Screening Library” (2021).

Target: T1, Aspartate--tRNA(Asp/Asn) ligase (Mycobacterium tuberculosis (strain ATCC 25618 / H37Rv)) (UniProt P9WFW3); further: in the data most compounds retested in dose-response had high values
T1 sequence (whole entry): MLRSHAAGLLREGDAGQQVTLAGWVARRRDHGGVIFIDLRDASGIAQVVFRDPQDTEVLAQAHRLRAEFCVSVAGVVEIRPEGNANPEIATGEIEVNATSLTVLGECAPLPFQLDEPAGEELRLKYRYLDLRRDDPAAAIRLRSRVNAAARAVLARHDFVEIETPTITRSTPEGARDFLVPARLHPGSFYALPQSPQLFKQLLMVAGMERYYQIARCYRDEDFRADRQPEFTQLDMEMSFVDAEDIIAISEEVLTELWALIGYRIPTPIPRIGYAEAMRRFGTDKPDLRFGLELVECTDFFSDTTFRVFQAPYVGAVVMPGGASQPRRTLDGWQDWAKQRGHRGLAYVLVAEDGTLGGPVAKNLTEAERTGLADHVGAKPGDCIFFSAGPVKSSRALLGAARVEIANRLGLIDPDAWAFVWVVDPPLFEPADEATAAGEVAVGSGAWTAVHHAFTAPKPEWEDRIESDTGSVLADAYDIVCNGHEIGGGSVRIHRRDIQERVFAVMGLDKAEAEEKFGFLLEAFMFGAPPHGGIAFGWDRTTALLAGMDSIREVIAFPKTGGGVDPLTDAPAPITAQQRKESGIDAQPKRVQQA
Experiment: Assay for Asp RNA synthetase-1 from Mycobacterium tuberculosis
Format: functional
Parameters: scale not given: direction of the effect not stated beside the values
Conditions: 30 µM

Compared with `CSC(C)C(=O)N1CCCN(Cc2cscn2)CC1` (stereo not given), `CCc1nc(CN2CCN(C(=O)CCc3ccccc3)CC2)cs1` is higher in Percent Effect: -6.57% for the first, -4.18% for the second.

First: O=C(CSC1CCc2ccccc2NC1=O)NCCc1ccco1 (stereo not given)
Second: CCNc1nc2c(s1)C(=O)CN(C(=O)NCCc1ccccc1)C2
The Percent Effect of the first is lower: -3.17% for the first, 2.72% for the second.

First: CSCc1cccc(S(=O)(=O)N2CCC(C)CC2)c1
Second: CNC(=O)c1cccc(NC(=O)CN2CCN(S(C)(=O)=O)CC2)c1
The Percent Effect of the first is higher: -1.92% for the first, -5.52% for the second.

First: Cc1cc(C)n(CCC(=O)N2CCCC(n3cncn3)C2)n1 (stereo not given)
Second: CNCC(=O)N1CCCC(c2cccc(Nc3nc(C)cc(C)n3)n2)C1 (stereo not given)
The Percent Effect of the first is lower: -6.22% for the first, 3.29% for the second.

Going from `CCOc1ccc(C#N)cc1NCC(=O)Nc1cc(C)no1` to `Cc1cc(C(=O)NCc2ccnc(N(C)C)c2)c(C)o1`, the Percent Effect rises from -5.54% to 5.55%.

First: N#Cc1cccnc1NCCNC(=O)N1CCCSCC1
Second: CC(C)(O)C1CCN(C(=O)Nc2nc(-c3ccccc3)ns2)CC1
The Percent Effect of the first is lower: 0.546% for the first, 1.51% for the second.

Going from `CCc1ccc(S(=O)(=O)N2CCC3(CC(C(=O)NC)=NO3)C2)cc1` (stereo not given) to `COC[C@@H]1CC[C@H]2[C@H](CCN2S(=O)(=O)c2ccc(F)cc2)O1`, the Percent Effect rises from -3.62% to 8.74%.

Compared with `c1cnc(N2C[C@H]3CCN(c4cccnc4)C[C@H]3C2)nc1`, `c1ccc(COC2CCN(c3cncc(-n4cccn4)n3)CC2)cc1` is lower in Percent Effect: -2.01% for the first, -3.76% for the second.

Compared with `CCn1cc(CN2CCCn3nc(CNC(=O)C4CCC4)cc3C2)cn1`, `Nc1nccc(NCc2cc3n(n2)CCCN(C2CCCCC2)C3)n1` is lower in Percent Effect: 4.07% for the first, -6% for the second.

Compared with `Fc1ccc(CN2CCCC2Cn2cccn2)c2ncccc12` (stereo not given), `c1ccc2sc(N3CCOC(Cn4cccn4)C3)nc2c1` (stereo not given) is higher in Percent Effect: -2.13% for the first, 6.21% for the second.

Compared with `CCc1n[nH]c(C2CN(C(=O)c3cnc[nH]3)CCO2)n1` (stereo not given), `CCCc1cc(C(=O)N2CCOC(c3nc(-c4cccs4)no3)C2)no1` (stereo not given) is higher in Percent Effect: -1.76% for the first, -0.544% for the second.

Going from `c1ccc(-n2cc(CN3CCCC(Cn4cncn4)C3)nn2)cc1` (stereo not given) to `Cn1c(Cn2ccnc2)nnc1C1CCN(Cc2cccnc2N)CC1`, the Percent Effect rises from -9.82% to -2.34%.

First: Cc1cnc(CN2CCCC2c2noc(C)n2)cn1 (stereo not given)
Second: Cc1ncc2c(n1)CN(Cc1nnc(-c3occc3C)o1)CC2
The Percent Effect of the first is lower: 0.514% for the first, 12.2% for the second.

First: COC(=O)CCc1c(C)nn(-c2nc(C)cc(=O)[nH]2)c1C
Second: COc1ccc(C(=O)N2Cc3c(Cn4ccnc4)nn(C)c3C2)cc1
The Percent Effect of the first is higher: -5.2% for the first, -10.7% for the second.

First: Cn1cccc1C(CNC(=O)c1ccc(F)cc1F)N1CCCCCC1 (stereo not given)
Second: OC(CN1CCN(Cc2ccc(F)c(F)c2)CC1)C1CC1 (stereo not given)
The Percent Effect of the first is higher: 1.24% for the first, -4.54% for the second.

First: O=C(c1ccsc1)N1CCc2c(COCc3ccncc3)cncc2C1
Second: O=C(c1cnc(COc2ccccc2)nc1O)N1CCOCC1
The Percent Effect of the first is lower: -1.03% for the first, 1.28% for the second.

First: Cc1nc(CC(=O)N2CCCCC2c2ccn3ccnc3n2)cs1 (stereo not given)
Second: Cc1nc(CN2C(=O)COC3(CCN(Cc4nccs4)CC3)C2C)cs1 (stereo not given)
The Percent Effect of the first is higher: -0.0744% for the first, -2.21% for the second.

First: O=C(CCc1nccs1)N1CCC(N2CCNC2=O)CC1
Second: Cc1nc[nH]c1CN1CCN(C(=O)CCC(F)(F)F)[C@H]2CS(=O)(=O)C[C@H]21
The Percent Effect of the first is higher: 4.28% for the first, -2.31% for the second.

Going from `Cc1ccc2cc(CNCCCN3CCOCC3)c(=O)[nH]c2c1` to `CC(C)(NCC(=O)NCCC#N)c1ccc2c(c1)OCCO2`, the Percent Effect rises from -2.01% to 11.1%.

Going from `CC(C)Cc1noc(CN(C)C(=O)C2COc3ccccc3C2)n1` (stereo not given) to `CC(C(=O)NCCCN1CCCCCC1=O)n1cncn1` (stereo not given), the Percent Effect rises from -1.81% to 2.08%.

Target: Shiga toxin 2 (Escherichia coli O157:H7) (UniProt P09385+P09386)
Experiment: E. coli 0.157:H7 Shiga Toxin SOP - stx2 screening assay
Format: functional
Parameters: scale not given: direction of the effect not stated beside the values
Conditions: 30 µM

First: CSC(C)C(=O)N1CCCN(Cc2cscn2)CC1 (stereo not given)
Second: CCc1nc(CN2CCN(C(=O)CCc3ccccc3)CC2)cs1
The Percent Effect of the first is higher: 25.4% for the first, -33.2% for the second.

Compared with `O=C(CSC1CCc2ccccc2NC1=O)NCCc1ccco1` (stereo not given), `CCNc1nc2c(s1)C(=O)CN(C(=O)NCCc1ccccc1)C2` is lower in Percent Effect: -9.27% for the first, -10.6% for the second.

Compared with `CSCc1cccc(S(=O)(=O)N2CCC(C)CC2)c1`, `CNC(=O)c1cccc(NC(=O)CN2CCN(S(C)(=O)=O)CC2)c1` is lower in Percent Effect: 4.74% for the first, 1.24% for the second.

Going from `Cc1cc(C)n(CCC(=O)N2CCCC(n3cncn3)C2)n1` (stereo not given) to `CNCC(=O)N1CCCC(c2cccc(Nc3nc(C)cc(C)n3)n2)C1` (stereo not given), the Percent Effect falls from 0.596% to -1.86%.

Going from `CCOc1ccc(C#N)cc1NCC(=O)Nc1cc(C)no1` to `Cc1cc(C(=O)NCc2ccnc(N(C)C)c2)c(C)o1`, the Percent Effect rises from -11.5% to -9.84%.

First: N#Cc1cccnc1NCCNC(=O)N1CCCSCC1
Second: CC(C)(O)C1CCN(C(=O)Nc2nc(-c3ccccc3)ns2)CC1
The Percent Effect of the first is higher: 12.8% for the first, -6.7% for the second.

Going from `CCc1ccc(S(=O)(=O)N2CCC3(CC(C(=O)NC)=NO3)C2)cc1` (stereo not given) to `COC[C@@H]1CC[C@H]2[C@H](CCN2S(=O)(=O)c2ccc(F)cc2)O1`, the Percent Effect rises from -7.42% to -4.21%.

Going from `c1cnc(N2C[C@H]3CCN(c4cccnc4)C[C@H]3C2)nc1` to `c1ccc(COC2CCN(c3cncc(-n4cccn4)n3)CC2)cc1`, the Percent Effect falls from -9.94% to -38.3%.

Going from `CCn1cc(CN2CCCn3nc(CNC(=O)C4CCC4)cc3C2)cn1` to `Nc1nccc(NCc2cc3n(n2)CCCN(C2CCCCC2)C3)n1`, the Percent Effect rises from -31% to -9.53%.

Compared with `Fc1ccc(CN2CCCC2Cn2cccn2)c2ncccc12` (stereo not given), `c1ccc2sc(N3CCOC(Cn4cccn4)C3)nc2c1` (stereo not given) is higher in Percent Effect: -3.45% for the first, 12.4% for the second.

First: CCc1n[nH]c(C2CN(C(=O)c3cnc[nH]3)CCO2)n1 (stereo not given)
Second: CCCc1cc(C(=O)N2CCOC(c3nc(-c4cccs4)no3)C2)no1 (stereo not given)
The Percent Effect of the first is higher: 27.7% for the first, -10.2% for the second.

Going from `c1ccc(-n2cc(CN3CCCC(Cn4cncn4)C3)nn2)cc1` (stereo not given) to `Cn1c(Cn2ccnc2)nnc1C1CCN(Cc2cccnc2N)CC1`, the Percent Effect rises from -48.9% to -12.5%.

First: Cc1cnc(CN2CCCC2c2noc(C)n2)cn1 (stereo not given)
Second: Cc1ncc2c(n1)CN(Cc1nnc(-c3occc3C)o1)CC2
The Percent Effect of the first is higher: 4.6% for the first, -43.7% for the second.

First: COC(=O)CCc1c(C)nn(-c2nc(C)cc(=O)[nH]2)c1C
Second: COc1ccc(C(=O)N2Cc3c(Cn4ccnc4)nn(C)c3C2)cc1
The Percent Effect of the first is lower: -12.7% for the first, -6.82% for the second.

First: Cn1cccc1C(CNC(=O)c1ccc(F)cc1F)N1CCCCCC1 (stereo not given)
Second: OC(CN1CCN(Cc2ccc(F)c(F)c2)CC1)C1CC1 (stereo not given)
The Percent Effect of the first is lower: -33.8% for the first, -0.879% for the second.

Compared with `O=C(c1ccsc1)N1CCc2c(COCc3ccncc3)cncc2C1`, `O=C(c1cnc(COc2ccccc2)nc1O)N1CCOCC1` is higher in Percent Effect: -68.5% for the first, -10.9% for the second.

Compared with `Cc1nc(CC(=O)N2CCCCC2c2ccn3ccnc3n2)cs1` (stereo not given), `Cc1nc(CN2C(=O)COC3(CCN(Cc4nccs4)CC3)C2C)cs1` (stereo not given) is lower in Percent Effect: 4.13% for the first, -29.4% for the second.

Compared with `O=C(CCc1nccs1)N1CCC(N2CCNC2=O)CC1`, `Cc1nc[nH]c1CN1CCN(C(=O)CCC(F)(F)F)[C@H]2CS(=O)(=O)C[C@H]21` is higher in Percent Effect: -16.6% for the first, 17.8% for the second.

Compared with `Cc1ccc2cc(CNCCCN3CCOCC3)c(=O)[nH]c2c1`, `CC(C)(NCC(=O)NCCC#N)c1ccc2c(c1)OCCO2` is higher in Percent Effect: -12.7% for the first, 14.2% for the second.

Compared with `CC(C)Cc1noc(CN(C)C(=O)C2COc3ccccc3C2)n1` (stereo not given), `CC(C(=O)NCCCN1CCCCCC1=O)n1cncn1` (stereo not given) is higher in Percent Effect: -46.4% for the first, 20% for the second.
